PubChem BioAssay (Tox21)
Results filed as inconclusive are left out. Unmarked numbers belong to inactive results. The source made the active and inactive calls. Calls follow the shape of the dose curve; as a rule, active = well fitted cell-killing curve with a large enough effect in the repeat runs; inconclusive = weak or mixed curves, or effect the other way; inactive = flat fitted curve, though single readings scatter.

Experiment: cAMP Responsive Elements (CRE) small molecule agonists, cell-based qHTS assay: qHTS cell viability counter screen (AID 2060914);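 also: viability read after 3 h of compound exposure; nearly all actives have a fitted effect of over 50% in size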
Details: CRE-bla HEK293T viability, CellTiter-Glo luminescence, 5 h; series mostly up to 92.4 µM; activity change, negative = cytotoxicity: at the top concentration
From the text: National Center for Advancing Translational Sciences [NCATS]
Division of Preclinical Innovation [DPI]
U.S. Environmental Protection Agency [EPA]
National Institutes of Environmental Health Sciences [NIEHS]
National Toxicology Program [NTP]
U.S. Food and Drug Administration [FDA]
CREB (cyclic-AMP Responsive Element Binding Protein) is a cellular transcription factor. It binds to certain DNA sequences called cAMP Responsive Elements (CRE) and regulates the transcription of the genes. […] This cell line can be used to find agonists/antagonists of the cyclic AMP signaling pathway. The activation of the report gene under culture conditions can be detected by fluorescence intensity. This cell line has been used to screen the Tox21 10K compound library to identify agonists that induce oxidative stress. The cytotoxicity of the Tox21 compound library against the CRE-bla cell line was tested in parallel by measuring the cell viability using CellTiter-Glo assay (Promega, Madison, WI) in the same wells.
Tox21 Assay Protocol Summary:
CRE-bla Hek 293T cells were suspended in assay medium (DMEM containing 10% dialyzed FBS, 0.1 mM NEAA, 1 mM sodium pyruvate and 25 mM HEPES) and dispensed at 2,000 cells/5 uL /well into 1536-well black wall/clear bottom plates using a Multidrop Combi (ThermoFisher Scientific, Waltham, MA) dispenser. After the assay plates were incubated at 37 C/5% CO2 for 18 hrs, 23 nL of compounds dissolved in DMSO, positive controls or DMSO only was transferred to the assay plate by a pintool workstation (Kalypsys, San Diego, CA). After the plates were incubated at 37 C/5% CO2 for 3 hrs, 1 uL of LiveBLAzer B/G FRET substrate (Invitrogen, Carlsbad, CA) was added to each well using Bioraptr Flying Reagent Dispenser (FRD, Aurora Discovery, San Diego, CA). The plates were incubated at room temperature for 2 h, then fluorescence intensities were measured using an Envision plate reader (PerkinElmer, Shelton, CT) at Excitation 405nm, Emission 460nm and 530nm. The % activity was determined from the ratio of 460nm/530nm. For cell viability readout that measures cytotoxicity, 4 uL /well of CellTiter-Glo reagent was added into the assay plates using Bioraptr FRD. After 30 min incubation at room temperature, the luminescence intensity in the assay plates was measured using a ViewLux (PerkinElmer, Shelton, CT) plate reader.
% is scaled to controls: 0 for no effect and ±100 for the full control effect.

Row | SMILES | activity change, negative = cytotoxicity | Potency
1 | Nc1nc(N)nc(-c2cc(Cl)ccc2Cl)n1 | -4.89% [at 42.5 µM] | –
2 | COc1ccc2nc(N)sc2c1 | – | inactive
3 | O=C(O)c1c(Cl)cccc1Cl | -3.16% | –
4 | CCCCCC(C)OC(=O)COc1ccc(Cl)c2cccnc12 (stereo not given) | -14% | –
5 | CC(=O)N(CC(O)CN(C(C)=O)c1c(I)c(C(=O)NCC(O)CO)c(I)c(C(=O)NCC(O)CO)c1I)c1c(I)c(C(=O)NCC(O)CO)c(I)c(C(=O)NCC(O)CO)c1I (stereo not given) | -3.41% [at 42.5 µM] | –
6 | COc1cccc(OC)c1 | 2.29% | –
7 | CN(C)CC/C=C1/c2ccccc2COc2ccc(CC(=O)O)cc21 | 2.96% [at 42.5 µM] | –
8 | CCN(CC)CCNC(=O)c1cc(Cl)c(N)cc1OC | 7.43% [at 42.5 µM] | –
9 | CC(C)(O)c1ccc(C(C)(C)O)cc1 | 10.1% | –
10 | O=C(CCCN1CCC(O)(c2cccc(C(F)(F)F)c2)CC1)c1ccc(F)cc1 | 10.2% [at 42.5 µM] | –
11 | COc1cc(NCc2ccc3nc(N)nc(N)c3c2C)cc(OC)c1OC | -13.8% [at 42.5 µM] | –
12 | CN1CCCCC1CCN1c2ccccc2Sc2ccc(S(C)=O)cc21 (stereo not given) | 10.8% [at 42.5 µM] | –
13 | OC1CCCCCCCCCCC1 | – | inactive
14 | O=C(O)/C=C/c1ccc(O)c(O)c1 | 4.42% | –
15 | ON=C1CCCC1 | 13.4% | –
16 | CCCn1cnc2c1c(=O)n(CCCCC(C)=O)c(=O)n2C | 1.72% [at 42.5 µM] | –
17 | CC(C)(C)C(=O)OCOP(=O)(COCCn1cnc2c(N)ncnc21)OCOC(=O)C(C)(C)C | 3.24% [at 42.5 µM] | –
18 | Cc1cccc(NC(=S)N(C)C)c1 | 0.517% | –
19 | COc1ccc(OC)c(OC)c1 | 13.8% | –
20 | Cc1ccc(O)c2ncccc12 | -0.429% [at 42.5 µM] | –

Row | SMILES | activity change, negative = cytotoxicity | Potency
21 | CN(C)[C@@H]1C(=O)C(C(N)=O)=C(O)[C@@]2(O)C(=O)C3=C(O)c4c(O)ccc(Cl)c4[C@@H](O)[C@H]3C[C@@H]12 | 3.82% [at 42.5 µM] | –
22 | Cc1ccc(O)c([C@H](CCN(C(C)C)C(C)C)c2ccccc2)c1 | 0.548% [at 42.5 µM] | –
23 | Nc1c2ccccc2nc2ccccc12 | – | inactive
24 | c1cnc2c(n1)CCCC2 | 14% | –
25 | CN1C(C(=O)Nc2ccccn2)=C(O)c2ccccc2S1(=O)=O | – | inactive
26 | CC(=O)OCC(COC(C)=O)OC(C)=O | – | inactive
27 | CC(C)COC(=O)c1ccccc1 | 0.62% | –
28 | COc1ccc(CCN(C)CCCC(C#N)(c2cc(OC)c(OC)c(OC)c2)C(C)C)cc1OC (stereo not given) | -5.54% [at 42.5 µM] | –
29 | NCCCNCCSP(=O)(O)O | 3.53% [at 8.39 µM] | –
30 | O=C(O)CNC(=O)c1ccccc1 | 13.7% [at 42.5 µM] | –
31 | OC/C=C/c1ccccc1 | -1.66% | –
32 | O=C1NCC2(CCN(CCc3ccccc3)CC2)O1 | 2.74% [at 42.5 µM] | –
33 | CCC(Cl)C(Cl)C(Cl)CC(Cl)C(Cl)C(C)Cl (stereo not given) | -18.4% | –
34 | NC(=O)NC1NC(=O)NC1=O (stereo not given) | – | inactive
35 | O=C(CCCl)NCc1ccccc1 | 6.31% [at 42.5 µM] | –
36 | c1cc(N(CC2CO2)CC2CO2)ccc1OCC1CO1 (stereo not given) | – | inactive
37 | O=S(=O)(Oc1ccc(Cl)cc1)c1ccccc1 | -3.56% | –
38 | Nc1nc(CC(=O)O)cs1 | -14.6% | –
39 | CC(C)=CCCC(C)CCOC(=O)C(C)C (stereo not given) | 16.1% | –
40 | CCC(C)O (stereo not given) | 12.5% | –
